Measured values: PubChem BioAssay AID1903 (Southern Research Specialized Biocontainment Screening …, 2009)
Values joined by “and” are separate entries in the source; they are usually repeats but may differ in a detail not shown here. Equal entries are not always repeated. The campaign covered roughly 310,000 compounds. About 1,200 (0.39%) were called active. How the calls were made is not given here. A selection follows. Results with a measured potency or affinity are listed apart.

The molecules below were run against Large T antigen (Simian virus 40) (UniProt P03070) (assay: SV40 large T antigen inhibitors, biochemical (AID 1903)). Conditions: SV40 large T antigen ATPase/helicase inhibition assay; at 20 µM; hits give high values.
Chain of Large T antigen (Simian virus 40) (P03070 whole entry, looked up): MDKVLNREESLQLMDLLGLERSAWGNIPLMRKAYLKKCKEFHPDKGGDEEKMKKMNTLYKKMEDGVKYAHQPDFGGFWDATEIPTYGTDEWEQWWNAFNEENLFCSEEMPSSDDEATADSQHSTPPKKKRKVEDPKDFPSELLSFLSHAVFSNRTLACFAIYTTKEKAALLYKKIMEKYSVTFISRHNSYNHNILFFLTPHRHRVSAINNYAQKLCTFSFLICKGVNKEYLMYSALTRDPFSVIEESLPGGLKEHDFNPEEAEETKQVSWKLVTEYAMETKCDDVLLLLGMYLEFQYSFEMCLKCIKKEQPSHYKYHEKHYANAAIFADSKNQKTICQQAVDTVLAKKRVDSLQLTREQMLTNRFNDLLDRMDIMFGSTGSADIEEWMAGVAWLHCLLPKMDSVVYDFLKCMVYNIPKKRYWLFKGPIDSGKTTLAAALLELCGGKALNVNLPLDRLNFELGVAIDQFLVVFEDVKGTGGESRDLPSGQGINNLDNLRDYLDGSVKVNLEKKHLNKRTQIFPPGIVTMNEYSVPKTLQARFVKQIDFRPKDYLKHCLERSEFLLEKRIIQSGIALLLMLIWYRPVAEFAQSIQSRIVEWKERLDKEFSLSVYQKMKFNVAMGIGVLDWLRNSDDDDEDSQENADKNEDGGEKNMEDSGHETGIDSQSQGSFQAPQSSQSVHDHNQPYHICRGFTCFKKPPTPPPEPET

inhibition, inactive:
CCOC(=O)N/N=C(/C)c1ccc(N2C(=O)C3CCCCC3C2=O)cc1 (stereo not given) 11.8%
O=C(O)c1ccc(N(Cc2ccccc2)S(=O)(=O)c2ccccc2)cc1 1.43% and 0.12%
CN(C[C@H](Cc1ccccc1)N(C[C@H](Cc1ccccc1)N(CCc1cc(C(F)(F)F)cc(C(F)(F)F)c1)N=O)N=O)N=O 0.235%
N#Cc1ccsc1NC(=O)CN1CCN(c2ccccc2)CC1 9.52%
CCC(=O)c1ccc(OCC(=O)OCC(=O)Nc2c(C)n(C)n(-c3ccccc3)c2=O)cc1 12.3%
O=C(CN1CCN(c2ccc(F)cc2)CC1)Nc1ccc2c(c1)OCCO2 8.68%
COc1ccc(N2CCN(CC(=O)Nc3sccc3C#N)CC2)cc1 8.41%
Cc1cc(C)cc(OCC(=O)OCC(=O)Nc2c(C)n(C)n(-c3ccccc3)c2=O)c1 15.2%
Cc1c(NC(=O)CN2CCN(c3ccc(F)cc3)CC2)c(=O)n(-c2ccccc2)n1C 6.05%
O=C(CN1CCN(c2ccccc2)CC1)Nc1ccc2c(c1)OCCO2 -0.06%
Cc1c(NC(=O)CN2CCN(c3ccccc3)CC2)c(=O)n(-c2ccccc2)n1C 3.86%
CCOc1ccc(C2/C(=C(/O)c3ccc4c(c3)CC(C)O4)C(=O)C(=O)N2CCCn2ccnc2)cc1OCC (stereo not given) 2.21%
Cc1ccsc1/C=N/NC(=O)c1cccnc1 10.3%
COc1cccc(N/C=C/C(=O)c2ccc(OC)c(OC)c2)c1 15.6%
Cc1cc(NC(=O)c2ccc3c(c2)C(=O)N(C)C3=O)no1 21.4%
COc1ccccc1C(=O)Nc1cccc2c1CCCC2 3.42%
Cc1cc(CNC(=O)CCc2nnc(CCCc3ccccc3)o2)nn1C 23%
Cc1cccc(N(CC(=O)NCc2ccc3c(c2)OCO3)C(=O)CCC(=O)Nc2ccccn2)c1 3.36%
c1ccc(OCCOCCSc2ncccn2)cc1 3.66%
COc1cccc(-c2ccc3nnc(SCC(=O)N4CCOCC4)n3n2)c1 8.56%
COc1cc(OC)c(C(=O)OCC(=O)N2CCOCC2)cc1OC -1.18%
COc1ccc(N2CCN(CC(=O)NC(=O)NC(C)(C)C)CC2)cc1 22.3%
COc1ccc(N2CCN(CC(=O)Nc3cc(C)on3)CC2)cc1 12.3%
CC(=O)c1ccc(N2CCN(CC(=O)Nc3cc(C)on3)CC2)cc1 11.5%
CC(C)(C)NC(=O)NC(=O)CN1CCN(c2ccccc2)CC1 -1%
